Structures are written as SMILES. A number with no mark means an inactive call. Activity calls are given as the source filed them.

In PubChem BioAssay one finds z-score data, which are given here for 35 molecules.

The assay can be described thus: PSAC antagonists in infected red cells, primary screen, cell-based, P. falciparum Indochina, OD700, 18 h (AID 1157). To be noted: P. falciparum Indochina infected erythrocytes, osmotic lysis OD700, 18 h; higher = more signal, called active from +8 up or from −8 down.
In the case of `CC(C)Cc1ccc(CN2CC[C@@H](NC(=O)Nc3ccccc3)C2)cc1`, the z-score is 0.575.
On to `CC(C)C[C@@H]1NC(=O)[C@@H]2C[C@H](C(=O)NCCCCN(C)C)[C@H](c3cccc(OCCO)c3)N2C1=O`, for which the z-score was 0.128.
Then `CC1CC/C=C\[C@H]2OC34C=CCN(C(C)C)C(=O)[C@H]3N(CCCCCCO)C(=O)[C@@H]4C2C(=O)O1` (stereo not given in full), with -0.751; and `COc1ccc(CCNC(=O)[C@@]2(Sc3ccc(C)cc3)CC(=O)N(C3Cc4ccccc4C3)[C@@H]2c2ccc(CO)cc2)cc1`, with -0.874; and `COc1ccc(-c2nc(-c3ccccc3)c3c(c2C)CO[Si]3(C(C)C)C(C)C)cn1`, with -0.278.
As to `CCCC[C@@H]1C[C@H]1[C@@H](NC(=O)c1cccs1)c1ccc(C(F)(F)F)cc1`, the z-score is 0.592.
Take `CN1C(=O)C2C=CC(C(O)c3ccc(F)cc3)N(Nc3ccccc3)C2C1=O` (stereo not given): the z-score was 0.582.
As for `OCC1CC(c2ccccc2)=NO1` (stereo not given), the figure is 0.206.
Then `COC1OC[C@]2(C)[C@H]3C4=C(CN2C(=O)OC(C)(C)C)[C@H](C)C(CO)C(CO)C4CC[C@@H]13` (stereo not given in full), with 0.494.
As for `NCCCCCCNC(=O)[C@@H]1C[C@@H]2C(=O)N[C@@H](CCCCN)C(=O)N2[C@@H]1c1cccc(OCCO)c1`, the figure is 0.472; as for `CCOC(=O)C1=C[C@@H](c2ccccc2)N(S(=O)(=O)c2ccc(C)cc2)[C@H]1c1ccccc1Cl`, 0.805; as for `CCOc1cc(C(O)C2C=CC3C(=O)N(c4ccccc4)C(=O)C3N2Nc2ccc(C#N)cc2)ccc1O` (stereo not given), 1.27.
As to `CCCCCCCCCCC(O)C1C=CC2C(=O)N(C)C(=O)C2N1NC(=O)OC(C)(C)C` (stereo not given), the z-score was 1.81.
As for `NCCCCCNC(=O)[C@@H]1C[C@@H]2C(=O)NCC(=O)N2[C@@H]1c1cccc(OCCO)c1`, the figure is 0.154; as for `[N-]=[N+]=NCc1ccccc1[C@H]1OC(c2ccc(OCCCO)cc2)=N[C@@]1(CCS(=O)(=O)c1ccccc1)C(=O)N1CCCCC1`, 1.5.
For `CCOC(=O)C[C@H]1[C@H](OC(=O)c2ccccc2-c2ccccc2)[C@@H](NC(=O)c2ccc(-c3ccccc3)cc2)c2cc(OCCCO)ccc2N1C(=O)c1ccc2ccccc2n1`, the z-score is 0.232.
For `CCCCCCc1nc(C2CC2)cc2c1[Si](C(C)C)(C(C)C)OC2`, the z-score was -1.13.
As for `O=C1C[C@@](C(=O)NCCN2CCOCC2)(c2ccc([N+](=O)[O-])cc2)[C@@H](c2ccc(CO)cc2I)N1C1CCCCC1`, the figure is -0.168.
`COC(=O)[C@@]1(Cc2ccc(OC)cc2)[C@H]2c3cc(C(=O)N4CCCC4)n(Cc4c(-c5ccccc5)noc4C)c3C[C@H]2CN1C(=O)c1ccccc1`: the z-score is 1.5.
Then `CC(C)(C)N1CC=CC23O[C@@H]4C=CCCOC(=O)C4[C@H]2C(=O)N(CCO)[C@@H]3C1=O` (stereo not given in full), with 0.6; and `O=C1O[C@@H](c2ccccc2)[C@@H](c2ccccc2)N2[C@@H](c3ccccc3OCCO)[C@]3(C(=O)Nc4ccc(C#CCCO)cc43)[C@@H](C(=O)N3CCCCCCC3)[C@H]12`, with 0.49.
As for `CO[C@]12C=C(Br)[C@@H](C[C@@H]1c1cccc(C)c1)[C@@]1(CO1)C2=O`, the figure is -0.382; as for `O=C1C2C=CC(C(O)c3ccccc3)N(Nc3ccccc3F)C2C(=O)N1c1ccccc1` (stereo not given), 0.632; as for `CC[C@H]1C2=C3C(CC[C@H]4C(OCc5ccc(F)cc5C(F)(F)F)OC[C@](C)([C@@H]34)N(C(=O)OC(C)(C)C)C2)C(COC)C1COC` (stereo not given in full), 0.297.
Regarding `Cc1ccc(S[C@]2(C(=O)O)CC(=O)N(C3Cc4ccccc4C3)[C@@H]2c2ccc(CO)cc2)cc1`, the z-score is -0.333.
`COc1ccc(NC(=O)O[C@H]2[C@H](OC(=O)Nc3ccccc3)[C@@H](OC(=O)Nc3ccccc3)[C@@H](OC)O[C@@H]2CO)cc1`: the z-score was 0.373.
Then `CCCC[C@@H]1C[C@H]1[C@@H](NC(=O)Cc1ccccc1)c1ccc(-c2ccccc2)cc1`, with 0.345.
As for `N#Cc1ccc(NN2C(C(O)c3ccc(F)cc3)C=CC3C(=O)N(c4ccccc4)C(=O)C32)cc1` (stereo not given), the figure is 1.29; as for `[N-]=[N+]=NCc1ccccc1C[C@]1(C(N)=O)N=C(c2ccc(OCCCO)cc2)O[C@H]1c1ccccc1`, 0.913.
As to `COCCCNC(=O)[C@@]1(Cc2ccccc2N=[N+]=[N-])N=C(c2ccc(OCCCO)cc2)O[C@H]1c1ccccc1`, the z-score is 1.4.
Then `CN(C)CCCNC(=O)[C@@H]1c2ccccc2C(=O)N(Cc2ccccc2Cl)[C@H]1c1ccc(CO)cc1`, with 0.599; and `C=C(/C(=C/C[C@H](OC(=O)c1ccncc1)c1ccc(CO)o1)c1cc(C(=O)OC)ccc1OC)C(C)C`, with 0.136.
Then `C=CCC(OC(C)=O)[C@@H]1[C@@H](N(Cc2ccc(-c3cccc(C(F)(F)F)c3)o2)C(=O)c2ccc(-c3ccccc3)cc2)c2cc(OCCCO)ccc2N1C(=O)c1ccc2ccccc2n1` (stereo not given in full), with 0.188; and `CCCCN1CC=CC23O[C@@H]4/C=C\CCC(C)OC(=O)C4[C@H]2C(=O)N(C(CO)C(C)C)[C@@H]3C1=O` (stereo not given in full), with 0.406; and `[N-]=[N+]=Nc1ccccc1[C@H]1OC(c2ccc(OCCCO)cc2)=N[C@@]1(Cc1ccccc1)C(=O)N1CCCCC1`, with 8.26 (active).
